# Source: PubChem
# The list is not random: actives were taken first. Their share in the collection is about 0.9%.
# Mtb betalactam = beta-lactam sensitization of Mtb H37Rv; M. tuberculosis H37Rv growth with meropenem, percent inhibition; inhibition, % at 25 µM; 330,000 tested, 0.27% active; AID 434955; call rule not given here;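 also: growth measured after seven days incubation then overnight dye step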
# PfHsp40 rescue = compounds rescuing yeast from Plasmodium falciparum HSP40 toxicity; S. cerevisiae expressing PfHsp40, growth rescue, ATP luminescence; growth rescue, % at 12.5 µM; 340,000 tested, 0.68% active; in the data active = growth rescue above about 28%, passing the limit was not always enough; inconclusive = no clear call, values can overlap the other calls;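 also: yeast W303a lacking pdr1 and pdr3 grown in galactose medium; growth measured after three days at 30 °C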
# Sa RN4220 lethal = S. aureus RN4220 growth inhibition | OD600, 16 h | inhibition, % (test concentration not listed) | 330,000 tested, 0.33% active; in the data active = inhibition above about 85%
# Mtb BioA inh = blocks M. tuberculosis BioA enzyme activity | purified M. tuberculosis BioA enzyme, plate reader | inhibition, % at 9.99 µM | 360,000 tested, 0.096% active; in the data active = inhibition above about 40%; inconclusive = no clear call, values can overlap the other calls
# Sa ugtP lethal = growth inhibition of S. aureus ugtP deletion strain. growth inhibition, % (no concentration beside the values). AID 1259309. S. aureus RN4220 ugtP deletion, OD600 growth, 16 h. 330,000 tested, 0.54% active; in the data active = growth inhibition above about 68%
# Hits are given with their value; n = inactive; u = inconclusive; x = not tested or not shown; ! = not active in a repeat.
SMILES,Mtb betalactam,PfHsp40 rescue,Sa RN4220 lethal,Mtb BioA inh,Sa ugtP lethal
COc1ccc2c(c1)N(C)/C(=C/c1cccc[n+]1C)S2,n,n,n,n,90
COc1ccc(NS(=O)(=O)c2ccc(O)c(NC(=O)c3cc4c(C)nn(-c5ccc(F)cc5)c4s3)c2)cc1,u,n,n,x,84
CC(CCC=CC(=O)O)OC1OC(C)C(O)CC1O (stereo not given),x,x,n,x,n
CC1=C(C(=O)O)N2C(=O)[C@@H](NC(=O)[C@H](N)c3ccc(O)cc3)[C@H]2SC1,x,n,x,n,x
O=C1c2ccccc2NC(c2ccc(Cl)cc2Cl)N1O (stereo not given),n,292.3,n,n,n
COc1ccccc1N1C(=O)C(Cl)=C(Nc2ccccc2O)C1=O,x,92,x,x,x
COc1ccc(NC(=O)Nc2cccc3c2OC(CN(C)CC2CCCCC2)C(C)CN(C(C)CO)C3=O)cc1 (stereo not given),x,x,n,x,n
COc1ccc(C(=O)CC(=O)c2ccc(C(C)(C)C)cc2)cc1,x,n,x,n,x
CC(C)CC(NC(=O)c1nc[nH]c1C(=O)N1CCN(c2ccccc2)CC1)C(=O)OCc1ccccc1 (stereo not given),x,x,n,x,n
CC(C)c1ccc2c(c1)C1(NN=C(c3ccccc3)S1)C(=O)N2 (stereo not given),n,41,94,n,98
CCC(C)NC(=O)CCC(=O)OC1O[C@H]2OC3(C)CC[C@H]4[C@H](C)CCC(C1C)C24OO3 (stereo not given in full),n,101,n,n,n
CC(C)C(=O)N1CCN(c2ccc(NC(=O)c3ccc([N+](=O)[O-])o3)cc2Cl)CC1,x,n,n,x,n
COc1ccc2nc(/N=C/c3c(C)[nH]n(-c4ccc(C)cc4C)c3=O)sc2c1,u,n,x,n,x
Fc1ccc(Nc2nc(N/N=C/c3ccco3)nc(N3CCCCC3)n2)cc1,n,102,x,x,x
CC(C)(C)OC(=O)NCCCCC(NC(=O)c1nc[nH]c1C(=O)NCC(=O)OCc1ccccc1)C(=O)OC(C)(C)C (stereo not given),x,x,n,x,n
Cc1cc(SCC(=O)NCCN2C(=O)CSC2=O)nc2c(C)cccc12,n,37,n,x,n
CN1CCN(C(=O)C2=CC(c3ccc(C(F)(F)F)cc3)CC(OCc3ccc(CO)cc3)O2)CC1 (stereo not given),x,x,n,x,n
Cc1cc(CN2CCN(CCC#N)CC2)c(O)c(C2(C)CCCCC2)c1,n,n,n,n,84
COc1ccc(C(=O)NC(=S)NNC(=O)c2ccc(C)cc2)cc1,n,143,n,x,n
CC(=Cc1ccccc1)CC1=C(C)C2(CC2)[C@@]2(C)OC(=O)OC2C1=CCO (stereo not given in full),x,x,n,x,n
CCCC(=O)Nc1ncnc2c1ncn2C1OC2OP(=O)(O)OCC2C1OC(=O)CCC (stereo not given),x,x,n,x,n
CC(C)CCN1C(=O)c2ccc(C(=O)Nc3ccc(Br)cc3C(=O)O)cc2C1=O,n,n,97.7,n,100.2
CN(C)S(=O)(=O)c1ccc(Nc2ccc(-c3ccc4c(c3)OCCO4)nn2)cc1,n,n,n,n,n
CC(C)(C)c1ccc(C(=O)OC/C(O)=C(\C#N)c2nc3ccccc3s2)cc1,n,n,n,x,85
CCC(C)C(N)c1cn(C(Cc2ccc(O)cc2)C(=O)N2CCNCC2)nn1 (stereo not given),x,x,n,x,n
SMILES,Mtb betalactam,PfHsp40 rescue,Sa RN4220 lethal,Mtb BioA inh,Sa ugtP lethal
CCCC1CC(C(=O)NC(C(C)O)C2OC(SC)C(O)C(O)C2O)N(C)C1 (stereo not given),x,x,100.4,x,99.5
Nc1nc(-c2ccc(Oc3ccccc3)cc2)cs1,n,185,n,n,n
O=C(Sc1cccc2cccnc12)c1ccccc1Br,n,119,x,n,x
Cc1cc(C(C)(C)C)ccc1OCCCCN1CCCC1,n,n,n,x,n
C#CCOCCOCCOCCNc1nc(N2CCOCC2)nc(N2CCN(C(=O)C(CC(N)=O)n3cc(C(N)C(C)C)nn3)CC2)n1 (stereo not given),x,x,n,x,n
CCCCC(CNC(CNC)C(C)CC)NCCC12CCC(CC1)C2 (stereo not given),x,x,n,x,n
Nc1nnnn1CC(=O)NN=Cc1cc([N+](=O)[O-])ccc1O,x,x,93,x,n
COc1ccc(-c2cc3nc(-c4ccccc4)cc(N4CCC(O)CC4)n3n2)cc1,n,n,n,x,90
Fc1cccc(CCN2C(=S)NCC2Cc2ccccc2)c1 (stereo not given),x,x,n,x,n
COc1ccc([N+](=O)[O-])cc1C1NN=C(c2ccccc2O)S1 (stereo not given),x,n,n,n,n
O/N=C/c1cc(Br)ccc1OCc1ccccc1F,n,721,x,n,x
Nc1nc(-c2ccccc2)c(-c2ccc([N+](=O)[O-])cc2)s1,n,233,n,n,n
Cc1cc(C)c2nc(NNC(=O)c3ccc(S(=O)(=O)N4CC(C)CC(C)C4)cc3)sc2c1 (stereo not given),n,u,n,n,n
O=[N+]([O-])c1ccc(NC(=S)NCc2ccc(F)cc2)cc1,n,109,x,n,x
O=C(Nc1cccc(Cl)c1)C1=Cc2cc(Cl)ccc2OC1,n,u,n,n,n
O=C(NCC1CC1)C1CC1C(NP(=O)(c1ccccc1)c1ccccc1)c1ccccc1 (stereo not given),x,x,n,x,n
O=C1OCC(CO)(CO)N=C1NNc1ccc(Cl)c(Cl)c1,n,305,n,n,n
COc1ccc(-c2[nH]ncc2N=Nc2ccccc2)cc1,n,50,n,x,n
O=C1Nc2ccccc2C(=O)N2C1C1C(=O)N(Cc3ccccc3)C(=O)C1C2c1cccc(Br)c1 (stereo not given),x,x,n,x,n
Oc1cc(-c2ccncc2)cc2cccnc12,n,n,101,n,95
CCCn1c(=O)c(C(=O)Nc2ncccc2C)c(O)c2ccccc21,n,n,n,x,n
CN(C)P1(N(C)C)=Nc2c(c(N)nn2C)C(c2ccccc2)=N1,n,39!,n,n,n
N=C1/C(=C/c2cccs2)C(=O)N=C2SN=C(SCc3ccccc3)N12,n,n,n,n,83
S=C(NCCCCNC(=S)NCc1ccccc1)NCc1ccccc1,n,n,n,x,n
CCOC(=O)C1C2COc3cc(OC)ccc3C2N2C(=O)N(c3ccc(OC)cc3)C(=O)[C@]12C (stereo not given in full),x,x,n,x,n
O=C1CCNCCN1C(CO)c1ccccc1 (stereo not given),x,x,n,x,n
COc1ccc(OC)c(-c2c3cc(O)c(=O)cc-3oc3cc(O)c(O)cc23)c1,n,287,x,x,x
Fc1ccc(-c2cc(C(F)(F)C(F)F)[nH]n2)cc1,n,x,n,n,86
CCCCCCSc1ccc(C2N[C@@](Cc3ccccc3)(C(=O)OC)C3C(=O)N(C)C(=O)C23)cc1OC (stereo not given in full),x,x,n,x,n
NC(CO)c1cn(C(Cc2cc3ccccc3[nH]2)C(=O)N2CCNCC2)nn1 (stereo not given),x,x,n,x,n
